Inconclusive results are not listed. A number with no mark means an inactive call. Calls come from the whole dose curve; as a rule, active = well fitted inhibition curve with a large enough effect; inconclusive = small, poorly fitted or top-dose-only effect, or effect the other way; inactive = flat fitted curve, though single readings scatter.
% is set by controls: 0 for no effect and ±100 for the full control effect.

Sequence of ATP-dependent 6-phosphofructokinase (Trypanosoma brucei brucei) (O15648 whole entry, looked up): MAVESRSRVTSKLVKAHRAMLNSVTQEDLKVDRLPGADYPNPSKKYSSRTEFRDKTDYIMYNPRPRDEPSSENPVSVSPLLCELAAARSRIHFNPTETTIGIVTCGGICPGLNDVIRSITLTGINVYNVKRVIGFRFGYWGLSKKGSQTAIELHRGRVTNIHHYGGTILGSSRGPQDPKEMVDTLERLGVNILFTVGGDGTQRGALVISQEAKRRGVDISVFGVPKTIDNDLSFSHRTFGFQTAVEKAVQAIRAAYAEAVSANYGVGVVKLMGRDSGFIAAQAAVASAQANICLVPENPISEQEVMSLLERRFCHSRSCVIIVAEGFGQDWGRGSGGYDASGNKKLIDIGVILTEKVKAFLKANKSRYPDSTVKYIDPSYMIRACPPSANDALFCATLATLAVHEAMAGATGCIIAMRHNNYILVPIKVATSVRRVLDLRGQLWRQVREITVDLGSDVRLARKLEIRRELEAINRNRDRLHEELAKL

The experiment deals with ATP-dependent 6-phosphofructokinase (Trypanosoma brucei brucei) (UniProt O15648). Nature of the experiment: qHTS Assay to Find Inhibitors of T. brucei phosphofructokinase: hit validation (AID 492961).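 Note: luminescence reports ADP formed as PFK phosphorylates fructose-6-phosphate with ATP.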 The following applies: T. brucei PFK, ADP-Glo luminescence; series mostly up to 51.4 µM; activity change, negative = inhibition: at the top concentration. The essentials:
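PFK 1.25 nM, F6P 0.5 mM, ATP 0.1 mM, MgCl2 5 mM, 0.1 M TEA pH 8.0, Tween20 0.01%, BSA 0.1%; 45 min RT. ADP-Glo two-step detection, luminescence. qHTS titration; curve fitting with curve-class categorization.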
For orientation: Quantitative high-throughput screening tests each substance at several concentrations.
On to `O=C(OCCOCCO)c1ccccc1Nc1cccc(C(F)(F)F)c1`, for which the “activity change, negative = inhibition” value is -1.46% [at 24.3 µM]. Then `COc1cc2c(cc1OC)C(C(C(=O)N(CCc1ccc(OC)c(OC)c1OC)CCc1ccc(OC)c(OC)c1OC)c1ccccc1)=NCC2` (configuration not stated), with -1%; and `Cc1cccc(C)c1NC(=O)CN1CCN(CCCC(c2ccc(F)cc2)c2ccc(F)cc2)CC1`, with 1.27% [at 24.3 µM]. Then `O=C(Nc1ccc(Oc2ccc(Cl)cc2)c(Cl)c1)c1cc(I)cc(I)c1O`, with -2.2%; and `CCCCOc1ccc(OCCCN2CCOCC2)cc1`, with -5.33% [at 24.3 µM]; and `CC(Cc1cccc(C(F)(F)F)c1)NCCOC(=O)c1ccccc1` (configuration not stated), with 1.64%.

In the case of `N[C@@H](Cc1cnc[nH]1)C(=O)O`, the “activity change, negative = inhibition” value is 3.53%.

With `CN(C)CC/C=C1\c2ccccc2Sc2ccc(Cl)cc21`, the “activity change, negative = inhibition” value is 0.993%.

For `Nc1cc(Cl)c(NC2=NCCN2)c(Cl)c1`, the “activity change, negative = inhibition” value is 0.809%.

Regarding `CCOC(=O)/C=C(C)/C=C/C=C(C)/C=C/c1c(C)cc(OC)c(C)c1C`, the “activity change, negative = inhibition” value was 1.85%. With `CNCCC(Oc1ccccc1C)c1ccccc1` (configuration not stated), the “activity change, negative = inhibition” value is -4.54%.

As to `COc1cc2c(cc1OC)C(=O)C(CC1CCN(Cc3ccccc3)CC1)C2` (configuration not stated), the “activity change, negative = inhibition” value was 5.33%. On to `O=C1CCC(c2ccc(-n3ccnc3)cc2)=NN1`, for which the “activity change, negative = inhibition” value is -2.12%. Then `C[C@H](O)C(=O)Nc1c(I)c(C(=O)NC(CO)CO)c(I)c(C(=O)NC(CO)CO)c1I`, with 0.63% [at 24.3 µM]; and `Cc1c(N(C)CS(=O)(=O)O)c(=O)n(-c2ccccc2)n1C`, with -4.65% [at 24.3 µM]; and `CC(C)(C)CC(C)(C)c1ccc(O)c(Cc2ccc(Cl)cc2Cl)c1`, with 0%. Next, `C[C@@H]1C(=O)NC2=Nc3cccc(Cl)c3CN21`: 0%. Then `CCOC(=O)n1ccn(C)c1=S`, with 6.87% [at 24.3 µM]; and `C[N+]1(CCCCC[N+]2(C)CCCC2)CCCC1`, with 3.47%; and `O=S1(=O)c2cccc3cccc(c23)N1CCCN1CCN(c2ccc(F)cc2)CC1`, with -1.05%. For `CNCCC=C1c2ccccc2CCc2ccccc21`, the “activity change, negative = inhibition” value is -0.656%.

Consider `C#C[C@]1(OC(C)=O)CC[C@H]2[C@@H]3CCC4=C[C@@H](OC(C)=O)CC[C@@H]4[C@H]3CC[C@@]21C`, for which the “activity change, negative = inhibition” value is 4.16%. Next, `C#C[C@]1(O)CC[C@H]2[C@@H]3CCc4cc(OC5CCCC5)ccc4[C@H]3CC[C@@]21C`: 3.14%; `CCCCCCCCCCCCCCNCCO`: 3.03%; `CCOc1ccc(Cc2nccc3cc(OCC)c(OCC)cc23)cc1OCC`: 0.545% [at 24.3 µM]. Then `CCN(CC)CCOc1ccc(C(O)(Cc2ccc(Cl)cc2)c2ccc(C)cc2)cc1` (configuration not stated), with 4.95%; and `C[C@]12CC[C@@H]3c4ccc(O)cc4CC[C@H]3[C@@H]1CC[C@@H]2O`, with -2.38%. Then `COc1cc(NS(C)(=O)=O)ccc1Nc1c2ccccc2nc2ccccc12`, with -4.73%; and `CC1(C)CCC(NC(=O)[C@@H](N)CCC(=O)O)CC1`, with -6.74%. Regarding `CC(C)COC(=O)OCN1C(=O)CN(CCN2CC(=O)N(COC(=O)OCC(C)C)C(=O)C2)CC1=O`, the “activity change, negative = inhibition” value is -0.0383%. Take `COc1cc(-c2ccc(=O)[nH]n2)ccc1OC(F)F`: the “activity change, negative = inhibition” value was 0%.

Turning to `CC1=C(C(=O)OC(C)C)C(c2cccc([N+](=O)[O-])c2)C(C(=O)OC2CN(C(c3ccccc3)c3ccccc3)C2)=C(N)N1` (configuration not stated), the “activity change, negative = inhibition” value is -4.86%. Then `CCCCCCCCCCCCCCCCCC(=O)OCC(O)CO` (configuration not stated), with 15%. Then `CCCCCCC[N+](CC)(CC)CCCCc1ccc(Cl)cc1`, with -4.84% [at 24.3 µM]; and `c1ccc(CNCCNCc2ccccc2)cc1`, with -6%; and `NCCCC[C@H](N[C@@H](CCc1ccccc1)C(=O)O)C(=O)N1CCC[C@H]1C(=O)O`, with 1.35% [at 24.3 µM].

As to `Cc1c(C)n(Cc2ccccc2)c2ccc(C(=O)OCCN(C)C)cc12`, the “activity change, negative = inhibition” value is -5.3%.

The values above are taken from PubChem BioAssay (NCATS).
